In PubChem BioAssay AID720504 (National Center for Advancing Translational Sciences (NCATS), 2013):
About 10,000 (2.8%) of roughly 360,000 compounds were called active. Not shown: some 4% with an inconclusive outcome. This excerpt belongs to a sample that is enriched for actives. A number with no mark means an inactive call. The call rests on the fitted dose curve; in most records, active means well fitted inhibition curve with a large enough effect; inconclusive means small, poorly fitted or top-dose-only effect; inactive means flat fitted curve, though single readings scatter.

Biological target: Serine/threonine-protein kinase PLK1 (Homo sapiens) (UniProt P53350)
Assay: qHTS for Inhibitors of PLK1-PDB (polo-like kinase 1 - polo-box domain): Primary Screen; further: nearly all actives have a fitted effect of over 65% in size; on max response, negative = inhibition: series mostly up to about 57 µM
Settings: Plk1 PBD binding of FITC phosphopeptide, fluorescence polarization
On the % scale 0 is the no-effect control and ±100 the full control effect; potency means the concentration at half of the fitted maximal effect.

Serine/threonine-protein kinase PLK1 (Homo sapiens), sequence (P53350 whole entry, looked up, the tested form may be a part): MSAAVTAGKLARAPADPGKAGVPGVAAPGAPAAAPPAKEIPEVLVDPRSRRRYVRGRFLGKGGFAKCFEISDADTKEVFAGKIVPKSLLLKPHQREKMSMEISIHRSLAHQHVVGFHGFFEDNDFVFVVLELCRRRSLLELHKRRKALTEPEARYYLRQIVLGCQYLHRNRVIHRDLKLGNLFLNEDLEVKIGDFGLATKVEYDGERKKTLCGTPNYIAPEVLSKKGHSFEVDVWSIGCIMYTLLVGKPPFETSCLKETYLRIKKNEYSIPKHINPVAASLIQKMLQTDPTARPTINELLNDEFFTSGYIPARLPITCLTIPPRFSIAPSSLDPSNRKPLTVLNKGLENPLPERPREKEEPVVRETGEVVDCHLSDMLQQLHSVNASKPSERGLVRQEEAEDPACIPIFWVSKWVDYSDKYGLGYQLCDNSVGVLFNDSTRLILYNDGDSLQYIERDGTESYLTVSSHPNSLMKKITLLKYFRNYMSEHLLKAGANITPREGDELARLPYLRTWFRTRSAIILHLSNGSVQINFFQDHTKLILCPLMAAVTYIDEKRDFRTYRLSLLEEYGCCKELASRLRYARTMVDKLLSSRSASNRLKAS

Compared with `C[C@@H]1CN([C@@H](C)CO)C(=O)c2cc(NS(C)(=O)=O)ccc2O[C@@H](C)CCCCO[C@H]1CN(C)C(=O)Nc1ccc2c(c1)OCO2`, `C[C@H]1CN([C@@H](C)CO)C(=O)CCCn2cc(nn2)CO[C@@H]1CN(C)S(=O)(=O)c1ccc(-c2ccccc2)cc1` is lower in max response, negative = inhibition: -18.5% for the first, -23.9% for the second.

First: Cc1cc2c(cc1C)N1C(=O)c3cc4ccccc4cc3NC(=O)C1C(=O)N2 (stereo unspecified)
Second: Cc1ccc2c(c1)C(c1ccccc1)N(C(=O)c1ccc(F)cc1)CC(=O)N2 (stereo unspecified)
The max response, negative = inhibition of the first is lower: -4.16% for the first, -0.372% for the second.

Compared with `COc1ccc(C(c2nnnn2C2CCCC2)N2CCN(C/C=C/c3ccccc3)CC2)cc1` (stereo unspecified), `CCCCn1nnnc1C(c1ccccc1)N1CCN(c2ccccc2OC)CC1` (stereo unspecified) is lower in max response, negative = inhibition: -9.92% for the first, -14.9% for the second.

First: Cc1ccc(S(=O)(=O)N2C[C@]3(O)C[C@@H]4C(=O)N(c5ccccc5)C(=O)[C@@H]4C[C@]3(OC(=O)NC3CC3)C2)cc1
Second: Cc1ccc(S(=O)(=O)N2[C@@H](Cc3ccccc3)CO[C@H]2CC(=O)OCc2ccccc2)cc1
The max response, negative = inhibition of the first is lower: -20.4% for the first, 0.144% for the second.

First: COc1ccccc1Cc1c(-c2ccc(Cl)cc2)nc2ccc(Cl)cn12
Second: Cc1ccc(-c2nc3ccc(Cl)cn3c2Cc2ccccc2)cc1
The max response, negative = inhibition of the first is lower: -19.7% for the first, -1.46% for the second.

Compared with `Cc1ccccc1Cn1c(C)c(C(=O)NCc2cccc(C(F)(F)F)c2)sc1=O`, `O=S1(=O)CC(N2CCN(Cc3ccccc3F)CC2)CN1Cc1cn(Cc2cccc(C(F)(F)F)c2)nn1` (stereo unspecified) is higher in max response, negative = inhibition: -4.46% for the first, -2.54% for the second.

Going from `CCN(C(=O)Nc1cccc2ccccc12)c1ccccc1` to `Cc1ccccc1C(=O)Nc1ccccc1Sc1ccccc1`, the max response, negative = inhibition rises from -4% to 2.65%.

Going from `Cn1ncc([N+](=O)[O-])c1C(=O)Nc1cc(Cl)ccc1Cl` to `COCC(C)NC(=O)c1ccc(Cl)c(Cl)c1` (stereo unspecified), the max response, negative = inhibition falls from -6.39% to -9.11%.

Going from `O=C1c2ccccc2C(c2nc3ccccc3[nH]2)N1c1ccccc1` (stereo unspecified) to `OC(c1ccccc1)c1nc(-c2cnc3ccccc3c2)cs1` (stereo unspecified), the max response, negative = inhibition falls from 3.28% to 1.51%.

Compared with `O=C1Nc2ccccc2NC(c2ccc3c(c2)OCO3)=C1N(Cc1ccc(F)cc1)C(=O)c1ccco1`, `Cc1ccc(C(=O)N2CC(=O)Nc3ccc(F)cc3C2c2ccc(F)cc2)cc1` (stereo unspecified) is higher in max response, negative = inhibition: -4.45% for the first, 1.6% for the second.

First: CC(C)OC(=O)CC(=O)CC(O)c1cccc([N+](=O)[O-])c1 (stereo unspecified)
Second: CN(C(=O)COC(=O)Cc1ccccc1[N+](=O)[O-])C1CCS(=O)(=O)C1 (stereo unspecified)
The max response, negative = inhibition of the first is lower: -7.74% for the first, 1.07% for the second.

First: O=C(Nc1ccc(N2CCCC2=O)cc1)c1cncc(Br)c1
Second: O=C(NC(=S)Nc1ccc(Cl)c(C(=O)O)c1)c1cncc(Br)c1
The max response, negative = inhibition of the first is higher: 6.3% for the first, -11.2% for the second.

Going from `O=C(N/N=C\c1cccc(Br)c1)c1ccccc1-n1cccc1` to `Nc1[nH]c(C(=O)c2ccccc2)c(-c2ccc(Br)cc2)c1C(=O)NC1CC1`, the max response, negative = inhibition falls from -3.78% to -9.8%.

Compared with `CC(C)CN1CCC1(C)C(=O)Nc1ccc(OC(F)F)cc1` (stereo unspecified), `CCC(C(=O)Nc1ccc(C(C)C)cc1)c1ccccc1` (stereo unspecified) is higher in max response, negative = inhibition: -0.833% for the first, 2.25% for the second.

Compared with `CCCNC(=O)C1(C)CCCN(Cc2c(C)nn(-c3ccccc3)c2C)C1` (stereo unspecified), `CCNC(=O)C1(C)CCCN(C(=O)c2c(C)noc2C)C1` (stereo unspecified) is lower in max response, negative = inhibition: 2.73% for the first, -0.543% for the second.

Going from `COCCCNC(NC(=O)c1ccc(OC)cc1)C(Cl)(Cl)Cl` (stereo unspecified) to `COc1ccc(C(=O)NCC[N+](C)(C)C)cc1`, the max response, negative = inhibition falls from 5.66% to 1.35%.

Compared with `C#CCNC(=O)C[C@@H]1C[C@@]2(C(=O)OCC)CCCC=C2N(Cc2ccco2)C1=O`, `COC(=O)[C@]12CCCCC=C1N(Cc1ccco1)C(=O)[C@H](CC(=O)NCC1CCCCC1)C2` is higher in max response, negative = inhibition: -6.05% for the first, -3.48% for the second.

First: CC(C)c1ccc(-c2nn[nH]n2)cc1
Second: c1cc(-c2nn[nH]n2)ccc1CN1CCCCC1
The max response, negative = inhibition of the first is higher: -8.56% for the first, -9.14% for the second.

Compared with `COc1cccc(C(O)c2nc(-c3ccc(C)c(C)c3)cs2)c1` (stereo unspecified), `COCc1cccc(-c2csc(C(O)c3ccc(F)cc3)n2)c1` (stereo unspecified) is lower in max response, negative = inhibition: -8.07% for the first, -9.74% for the second.

Going from `COc1ccc(NC(=O)CSc2nnnn2-c2cccc(OC)c2)cc1` to `COc1ccc(CC(N)c2csc(NC(=O)Cc3ccccc3)n2)cc1` (stereo unspecified), the max response, negative = inhibition falls from 5.21% to -4.52%.

First: COCCn1c(SCC(=O)Nc2ccc(F)cc2F)nc2c(c1=O)SCC2
Second: O=C(CSc1n[nH]c(-c2cccnc2)n1)Nc1ccnc2ccccc12
The max response, negative = inhibition of the first is higher: 10.8% for the first, -8.72% for the second.

First: Cc1ccc(Cc2c(-c3ccccc3)nc3ccc(Cl)cn23)cc1
Second: COc1ccc(-c2nc3ccc(Br)cn3c2Cc2ccc(C)cc2)cc1OC
The max response, negative = inhibition of the first is higher: -1.42% for the first, -11% for the second.

First: CC1Cc2[nH][nH]c(=O)c2C(C2CCCC2)O1 (stereo unspecified)
Second: CNC[C@H]1OCc2cnnn2CCCC(=O)N([C@H](C)CO)C[C@@H]1C
The max response, negative = inhibition of the first is higher: -5.58% for the first, -6.68% for the second.

Compared with `CCN(CC(=O)NC1CCS(=O)(=O)C1)c1nc(-c2cccnc2)nc2ccccc12` (stereo unspecified), `CC(=O)Nc1cccc(-c2ccnc3c2CC(C)(C(=O)NCc2ccccc2)O3)c1` (stereo unspecified) is higher in max response, negative = inhibition: -6.17% for the first, 0.623% for the second.

First: COc1ccc(-c2[nH]nc3c2C(c2ccncc2)C(C#N)=C(N)O3)cc1 (stereo unspecified)
Second: COCc1[nH]nc2c1C(C1C=CCCC1)C(C#N)=C(N)O2 (stereo unspecified)
The max response, negative = inhibition of the first is lower: -28.1% for the first, -8.66% for the second.

Going from `Cc1cc2oc(=O)cc(CN(C)Cc3ccccc3)c2cc1Cl` to `COc1cc(-c2n[nH]c(=S)n2Cc2ccccc2)cc(OC)c1OC`, the max response, negative = inhibition rises from -6.49% to -6.45%.

Going from `CSc1ncc(C(=O)NCCCc2ccccc2)c(C)n1` to `CCCNC(=O)c1c(Cl)cnn1-c1ccc(C)cc1`, the max response, negative = inhibition falls from -4.81% to -6.94%.

Compared with `CN1C[C@@H](CO)O[C@@H](n2cnc3c(N4CCN(CCO)CC4)ncnc32)C1`, `CN1CCN(c2ccc3c(c2)OC[C@H](Cc2ccccc2)NS3(=O)=O)CC1` is lower in max response, negative = inhibition: 2.3% for the first, 0.181% for the second.

Going from `COCCNC(=O)C1CCCN(Cc2ccccc2Cl)CC1` (stereo unspecified) to `CC(=O)N1CCN(Cc2cc(=O)oc3cc(C)ccc23)CC1`, the max response, negative = inhibition rises from -4.77% to -2.03%.

Compared with `CCOC(=O)[C@H]1Nc2ccc(Cl)cc2[C@@H]2[C@H]1C1CC(c3ccccc31)N2C(=O)OCc1ccccc1` (stereo partly specified), `CCC(Oc1ccccc1)C(=O)OCC(=O)Nc1c(C)nn(-c2ccccc2)c1C` (stereo unspecified) is higher in max response, negative = inhibition: -10.8% for the first, -0.819% for the second.

First: CNc1cc(-c2c(OC)cccc2OC)ncn1
Second: COc1cc2nnn(-c3ccncc3)c2cc1OC
The max response, negative = inhibition of the first is lower: -6.78% for the first, -2.85% for the second.

First: CCOC(=O)c1cc2cc(OC)ccc2n1C1CCN(C)CC1
Second: COc1ccc(/C=C(\C#N)C(=O)OCC(=O)N(C)C2CCS(=O)(=O)C2)cc1 (stereo unspecified)
The max response, negative = inhibition of the first is higher: -4.75% for the first, -10.5% for the second.

Going from `CCOc1ccc(CCN2C(=S)N([C@@H](CC(C)C)CN3CCC[C@@H]3CN3C(=S)NC[C@@H]3Cc3ccc(O)cc3)C[C@@H]2CC(C)C)cc1` to `CC(C)Oc1ccc(CCc2n[nH]c(=S)n2Cc2ccccc2)cc1`, the max response, negative = inhibition falls from 5.19% to -8.99%.

First: COc1ccc(OC)c(C(O)c2ncc(-c3cccc(C(F)(F)F)c3)[nH]2)c1 (stereo unspecified)
Second: CCCc1ccc(C(O)c2ncc(-c3cccc(OC)c3)[nH]2)cc1 (stereo unspecified)
The max response, negative = inhibition of the first is higher: 6.6% for the first, -2.5% for the second.

First: Cc1cc(Br)cn2c(Cc3ccccc3C(F)(F)F)c(-c3ccc(Cl)cc3)nc12
Second: Cc1ccc(NC(=S)NCCc2ccc(Cl)cc2)c(C)c1
The max response, negative = inhibition of the first is higher: 2.92% for the first, -3.36% for the second.

Compared with `CCOC(=O)C1(C)CCCN(C(=O)c2cccc(Cl)c2)C1` (stereo unspecified), `CCc1c(N=O)c(-c2ccccc2)n(O)[n+]1[O-]` is higher in max response, negative = inhibition: -9.97% for the first, -2.08% for the second.

First: O=C1NC[C@H](CCCCN2CCN(CCc3ccccc3)C(=O)C2=O)N(CC2CCCCC2)C1=O
Second: COc1cncc(-c2cnc3sc(NCCc4ccccn4)nn23)c1
The max response, negative = inhibition of the first is higher: -4.62% for the first, -12.3% for the second.

For `CC(C)c1ccc(NC(=S)NC2CC3C=CC2C3)cc1` (stereo unspecified), the max response, negative = inhibition was -23.1%.

For `CNc1ccc(SC#N)cc1`, the Potency was 23.8 µM (active).
In the case of `CN(C)c1nc(=Nc2cccc(Cl)c2)ss1`, the Potency is reported as 6.7 µM (active).
For `Nc1ccc2nc3c(=O)[nH]c(=S)[nH]c3nc2c1`, the Potency was 2.67 µM (active).
`O=C(N/N=C/c1cccc(Br)c1)c1ccc(N2CCCC2=O)cc1` was tested, and the Potency was 26.7 µM (active).
In the case of `COCCNC(=S)c1ccc(OC)cc1`, the Potency is reported as 26.7 µM (active).
With `Brc1ccc(-c2nn[nH]n2)cc1` the Potency was 23.8 µM (active).
`Cc1ccc(Cc2c(-c3ccco3)nc3ccc(Cl)cn23)cc1` was tested, and the Potency was 21.2 µM (active).
With `COc1ccc(Nc2nc(-c3cccnc3)nc3ccccc23)cn1` the Potency was 21.2 µM (active).
With `CCCc1[nH]nc2c1C(c1ccc(Br)s1)C(C#N)=C(N)O2` (stereo unspecified) the Potency was 23.8 µM (active).
In the case of `CSc1ncc(Sc2ccccc2)c(C(=O)O)n1`, the Potency is reported as 23.8 µM (active).
With `Cc1ccc2c(c1)C(c1ccccc1)N(C(=O)c1ccc(S(=O)(=O)N3CCOCC3)cc1)CC(=O)N2` (stereo unspecified) the Potency was 23.8 µM (active).
For `CCCNC(=O)c1ccc(Cl)c(Cl)c1`, the Potency was 21.2 µM (active).
`CC(C)Oc1ccc(Cc2n[nH]c(=S)n2Cc2ccccc2)cc1Cl` was tested, and the Potency was 16.8 µM (active).
For `CC(C)c1ccc(NC(=S)NNc2ccc(Cl)c(C(=O)O)c2)cc1`, the Potency was 23.8 µM (active).
For `Cc1ccc(C)c(NC(=S)NNC(=S)Nc2ccc(C(C)C)cc2)c1`, the Potency was 18.9 µM (active).
For `CN(C(=O)COC(=O)c1cc(-c2ccco2)nc2ccccc12)C1CCS(=O)(=O)C1` (stereo unspecified), the Potency was 18.9 µM (active).
